Test results reported in PubChem BioAssay AID1159580 (chemical genetic matrix, 2015).
Screen size: about 5,500 compounds; about 2,000 (36%) were called active. About 18% were inconclusive and are not listed. No stated cut-off is given here; in the data, active means normalized growth mostly below about 0.91 (no sharp cut-off); inconclusive means no clear call, values can overlap the other calls; inactive means mostly above about 0.92. The list shows a part of the results.

Experiment: chemical genetic growth profiling, strain panel (AID 1159580);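 further: tested at 20 µM; growth read once vehicle control cultures reached saturation at 30 °C; 1 = growth at the plate median or of vehicle wells; lower values mean less growth of the strain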
Conditions: growth OD

Measured: normalized growth

O=C1C[C@@H](c2ccc(O)cc2)Oc2cc(O)cc(O)c21
inactive: S. cerevisiae deletion strains, locus YJR075W, strain HOC1, active compounds read low 1.02 | S. cerevisiae deletion strains, locus YKL009W, strain mrt4, active compounds read low 1 | S. cerevisiae deletion strains, locus YKL068W, active compounds read low 0.998 | S. cerevisiae deletion strains, locus YKL085W, strain MDH1 (second series), active compounds read low 1 | S. cerevisiae deletion strains, locus YKL085W, strain MDH1, active compounds read low 1 | S. cerevisiae deletion strains, locus YKL160W, strain elf1, active compounds read low 0.985 | S. cerevisiae deletion strains, locus YKL190W, strain CNB1, active compounds read low 1.01 | S. cerevisiae deletion strains, locus YKR001C, strain vps1, active compounds read low 0.999 | S. cerevisiae deletion strains, locus YKR026C, strain gcn3, active compounds read low 0.962 | S. cerevisiae deletion strains, locus YKR091W, strain srl3, active compounds read low 0.973 | S. cerevisiae deletion strains, locus YLL001W, strain dnm1, active compounds read low 0.944 | S. cerevisiae deletion strains, locus YLL026W, active compounds read low 0.967 | S. cerevisiae deletion strains, locus YLL041C, strain sdh2, active compounds read low 0.977 | S. cerevisiae deletion strains, locus YLR027C, strain aat2, active compounds read low 0.982 | S. cerevisiae deletion strains, locus YLR039C, strain RIC1, active compounds read low 1 | S. cerevisiae deletion strains, locus YLR058C, strain SHM2, active compounds read low 1.01 | S. cerevisiae deletion strains, locus YLR102C, strain apc9, active compounds read low 1.02 | S. cerevisiae deletion strains, locus YLR113W, strain HOG1, active compounds read low 0.967 | S. cerevisiae deletion strains, locus YLR221C, strain rsa3, active compounds read low 0.975 | S. cerevisiae deletion strains, locus YLR258W, strain gsy2, active compounds read low 0.968 | S. cerevisiae deletion strains, locus YLR262C, strain YPT6 (second series), active compounds read low 0.962 | S. cerevisiae deletion strains, locus YLR262C, strain YPT6, active compounds read low 0.992 | S. cerevisiae deletion strains, locus YLR268W, strain sec22, active compounds read low 1.01 | S. cerevisiae deletion strains, locus YLR320W, strain mms22, active compounds read low 0.959 | S. cerevisiae deletion strains, locus YLR330W, strain CHS5, active compounds read low 1.02 | S. cerevisiae deletion strains, locus YLR342W, strain FKS1 (second series), active compounds read low 0.989 | S. cerevisiae deletion strains, locus YLR342W, strain FKS1, active compounds read low 0.963 | S. cerevisiae deletion strains, locus YLR357W, strain rsc2, active compounds read low 0.935 | S. cerevisiae deletion strains, locus YLR370C, strain arc18, active compounds read low 0.957 | S. cerevisiae deletion strains, locus YLR371W, strain rom2, active compounds read low 1.03 | S. cerevisiae deletion strains, locus YLR384C, strain iki3, active compounds read low 0.959 | S. cerevisiae deletion strains, locus YLR418C, strain cdc73, active compounds read low 1.03 | S. cerevisiae deletion strains, locus YML016C, strain PPZ1, active compounds read low 1.01 | S. cerevisiae deletion strains, locus YML032C, strain rad52, active compounds read low 1.01 | S. cerevisiae deletion strains, locus YML120C, strain ndi1, active compounds read low 0.957 | S. cerevisiae deletion strains, locus YML124C, strain tub3, active compounds read low 1.02 | S. cerevisiae deletion strains, locus YMR058W, strain fet3, active compounds read low 0.955 | S. cerevisiae deletion strains, locus YMR078C, strain ctf18, active compounds read low 1.02 | S. cerevisiae deletion strains, locus YMR125W, strain sto1, active compounds read low 0.938 | S. cerevisiae deletion strains, locus YMR129W, active compounds read low 0.966 | S. cerevisiae deletion strains, locus YMR205C, strain PFK2, active compounds read low 0.942 | S. cerevisiae deletion strains, locus YMR223W, strain ubp8, active compounds read low 1.01 | S. cerevisiae deletion strains, locus YMR231W, strain pep5, active compounds read low 0.976 | S. cerevisiae deletion strains, locus YMR263W, strain SAP30, active compounds read low 1.01 | S. cerevisiae deletion strains, locus YMR307W, strain GAS1, active compounds read low 0.994 | S. cerevisiae deletion strains, locus YNL067W, strain RPL9B, active compounds read low 1.01 | S. cerevisiae deletion strains, locus YNL071W, strain lat1, active compounds read low 0.967 | S. cerevisiae deletion strains, locus YNL128W, strain TEP1, active compounds read low 1.02 | S. cerevisiae deletion strains, locus YNL153C, strain GIM3, active compounds read low 1.01 | S. cerevisiae deletion strains, locus YNL183C, strain NPR1, active compounds read low 0.936 | S. cerevisiae deletion strains, locus YNL209W, strain ssb2, active compounds read low 0.966 | S. cerevisiae deletion strains, locus YNL233W, strain BNI4, active compounds read low 0.999 | S. cerevisiae deletion strains, locus YNL248C, strain rpa49, active compounds read low 0.969 | S. cerevisiae deletion strains, locus YNL250W, strain rad50, active compounds read low 1.01 | S. cerevisiae deletion strains, locus YNL271C, strain bni1, active compounds read low 1.01 | S. cerevisiae deletion strains, locus YNL298W, strain CLA4, active compounds read low 1.03 | S. cerevisiae deletion strains, locus YNL307C, strain MCK1, active compounds read low 1.01 | S. cerevisiae deletion strains, locus YNL322C, strain KRE1 (second series), active compounds read low 0.982 | S. cerevisiae deletion strains, locus YNL322C, strain KRE1, active compounds read low 1.01 | S. cerevisiae deletion strains, locus YNR049C, strain mso1, active compounds read low 0.959 | S. cerevisiae deletion strains, locus YNR052C, strain pop2, active compounds read low 1.01 | S. cerevisiae deletion strains, locus YOL006C, strain TOP1, active compounds read low 0.997 | S. cerevisiae deletion strains, locus YOL012C, strain htz1 0.851 | S. cerevisiae deletion strains, locus YOL147C, strain pex11, active compounds read low 1.02 | S. cerevisiae deletion strains, locus YOR001W, strain rrp6, active compounds read low 0.983 | S. cerevisiae deletion strains, locus YOR061W, strain CKA2, active compounds read low 1.02 | S. cerevisiae deletion strains, locus YOR069W, strain VPS5, active compounds read low 1.01 | S. cerevisiae deletion strains, locus YOR070C, strain gyp1, active compounds read low 0.964 | S. cerevisiae deletion strains, locus YOR080W, strain dia2, active compounds read low 0.976 | S. cerevisiae deletion strains, locus YOR083W, strain WHI5, active compounds read low 0.996 | S. cerevisiae deletion strains, locus YOR106W, strain vam3, active compounds read low 0.963 | S. cerevisiae deletion strains, locus YOR136W, strain idh2, active compounds read low 1.02 | S. cerevisiae deletion strains, locus YOR144C, strain elg1, active compounds read low 1.01 | S. cerevisiae deletion strains, locus YOR184W, strain ser1, active compounds read low 1 | S. cerevisiae deletion strains, locus YOR231W, strain MKK1, active compounds read low 0.95 | S. cerevisiae deletion strains, locus YOR265W, strain rbl2, active compounds read low 0.969 | S. cerevisiae deletion strains, locus YOR270C, strain vph1, active compounds read low 0.902 | S. cerevisiae deletion strains, locus YOR290C, strain snf2, active compounds read low 0.923 | S. cerevisiae deletion strains, locus YOR316C, strain cot1, active compounds read low 1.01 | S. cerevisiae deletion strains, locus YPL051W, strain arl3, active compounds read low 0.984 | S. cerevisiae deletion strains, locus YPL055C, strain LGE1, active compounds read low 1.02 | S. cerevisiae deletion strains, locus YPL078C, strain atp4, active compounds read low 0.971 | S. cerevisiae deletion strains, locus YPL106C, strain sse1, active compounds read low 0.957 | S. cerevisiae deletion strains, locus YPL240C, strain hsp82, active compounds read low 0.978 | S. cerevisiae deletion strains, locus YPL241C, strain CIN2, active compounds read low 1 | S. cerevisiae deletion strains, locus YPL256C, strain CLN2, active compounds read low 0.921 | S. cerevisiae deletion strains, locus YPR119W, strain clb2, active compounds read low 1.01 | S. cerevisiae deletion strains, locus YPR141C, strain kar3, active compounds read low 1.01 | S. cerevisiae deletion strains, locus YPR163C, strain tif3, active compounds read low 1 | S. cerevisiae deletion strains, locus YPR167C, strain met16, active compounds read low 1.01 | S. cerevisiae deletion strains, strain wtn01, active compounds read low 1.02 | S. cerevisiae strains, strain wild type, active compounds read low 1.01
